# Data: the supplement of paper PMC3334620
# Whole data set: some 33,000 sequences, median “E-score (-0.5 to 0.5)” near -0.0034, cut for the highest 2% near 0.25. Many of the other results were omitted from the sample, so the highest values are more common in it than they were.
# Target: T1, Yap3 (UniProt P38749)
# T1 sequence: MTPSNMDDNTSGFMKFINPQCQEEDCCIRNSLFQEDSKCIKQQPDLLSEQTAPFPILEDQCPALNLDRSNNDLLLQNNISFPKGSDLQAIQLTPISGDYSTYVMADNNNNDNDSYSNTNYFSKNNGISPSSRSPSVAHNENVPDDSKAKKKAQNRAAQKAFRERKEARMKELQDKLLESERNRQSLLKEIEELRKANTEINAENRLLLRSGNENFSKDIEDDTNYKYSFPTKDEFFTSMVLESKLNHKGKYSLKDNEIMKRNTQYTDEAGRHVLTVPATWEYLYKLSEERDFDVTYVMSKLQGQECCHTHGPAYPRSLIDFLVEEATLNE
# Assay: PBM E-score (8-mer binding enrichment) (E-score (-0.5 to 0.5)); higher = stronger / more preferred TF binding
# Details: protein concentration: 100 nM; construct: GST-full length
# Method: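 Universal 'all 10-mer' protein binding microarrays (Agilent AMADID 015681) probed with GST-tagged S. cerevisiae TFs (full-length or DBD) made by in vitro transcription/translation (PURExpress), about 100-200 nM. Bound TF was detected with fluorescent anti-GST. Each ungapped 8-mer (which stands for itself and its reverse complement) is scored by the PBM enrichment score (E-score), a modified Wilcoxon-Mann-Whitney statistic from -0.5 to +0.5, computed with the Universal PBM Analysis Suite. Scale: above 0.35 generally sequence-specific binding.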
row,Sequence,PBM E-score
1,TAGTATGA,0.255
2,ACATGGCA,-0.0266
3,GACAGGTC,-0.226
4,ATATTTGA,0.149
5,AATCCCGG,-0.139
6,CTAAATTA,0.212
7,AAGGTCAT,-0.047
8,GATGAATA,0.242
9,GTCCTATA,-0.0462
10,AATTATTG,0.195
11,TAACCTTA,-0.0831
12,CAATATTG,0.213
13,CAGCGAAG,-0.16
14,CTTCACTC,0.0393
15,CTATATTA,0.325
16,CTTCGTTC,0.0138
17,ATTATGTC,0.198
18,TAGTCTCA,-0.034
19,ACCTAAAC,0.122
20,CCATCGTA,0.0169
21,ACCATGCG,0.0314
22,CAAAATAA,0.296
23,AAATTAGA,0.201
24,ATCTGCGG,-0.0331
25,ATTCATTA,0.174

row,Sequence,PBM E-score
1,ACTTACGC,0.122
2,GAGCCTTA,-0.0398
3,AATAATTC,0.263
4,GGTGCGGA,-0.0917
5,TAATAACA,0.189
6,CTAAGTCA,0.024
7,CTGATTAA,0.203
8,CTATAATA,0.0592
9,ATATATTG,0.0595
10,ACCATAAA,0.141
11,GCCTTTTA,-0.0778
12,ATTGGTTG,0.118
13,GAAAAAAA,0.287
14,ATTATTCG,0.274
15,AACCATCC,-0.0788
16,AGTAAGTA,0.221
17,ACCATATG,0.122
18,ATTGAAAC,0.155
19,ATTATATC,0.16
20,AATTACGC,0.208
21,ACGTAACG,0.208
22,CATTTCCC,0.293
23,AAATATTG,0.269
24,GTTGCTAA,0.251
25,AATAGATC,0.08

row,Sequence,PBM E-score
1,GATATTCA,0.0491
2,CCGCATGC,-0.00346
3,ACTTAAGT,0.193
4,AAGAAATT,0.199
5,ATATATAC,0.299
6,GCAAATAC,0.0311
7,GCTACTAA,0.138
8,ATTACGAC,0.269
9,ACGTAAAG,0.184
10,AGATCTAC,0.0426
11,ATCACGTC,0.16
12,CTAATACA,0.25
13,TAACGATA,0.261
14,CTACTAGC,0.097
15,AAATATTT,0.249
16,CATATCAG,0.064
17,AATAGTAT,0.229
18,AGTAATGC,0.13
19,CTGCATTA,-0.0676
20,AACTATAT,0.309
21,ACGCTTAT,-0.04
22,GCCTATGA,-0.134
23,AAAAAACG,0.315
24,CTGCACTA,0.262
25,TCTATTAA,0.188

row,Sequence,PBM E-score
1,AAGATGAT,0.0727
2,CTTGTATA,0.127
3,CGCTACTC,-0.112
4,ACCAAAAT,0.0693
5,GATTCACA,0.00517
6,TATAACAA,0.265
7,CCCTGTCC,-0.276
8,AGAGAGCC,-0.201
9,CGTATCGC,0.0192
10,AATAATAG,0.2
11,ATAACCTG,-0.0425
12,ACGAAAAT,0.257
13,ACTAATAC,0.288
14,ACTTATAG,-0.0355
15,CATAATGG,-0.033
16,CGGTTCGA,0.0689
17,ACACGTAA,0.217
18,CGTGACAG,-0.154
19,CCAGTAAC,0.0196
20,GCTAATAC,0.176
21,AAATTATA,0.249
22,ATGCATTC,0.0938
23,AATTCGCT,0.289
24,TAAGTATA,0.275
25,CTTTAATC,0.152

row,Sequence,PBM E-score
1,CGGTGTGA,0.115
2,CTACTGCC,-0.0886
3,CCCATTGA,-0.0177
4,ATTATATG,0.221
5,AATGATAG,0.172
6,CTTACGAC,0.0511
7,ATTATTAC,0.269
8,AAGTGGAC,-0.033
9,CACAGCAA,0.103
10,AAAATACG,0.234
11,ATTAAAGG,0.199
12,ACGCACCC,-0.243
13,AGCAGAGA,-0.0117
14,AGTTGATC,0.0597
15,AAAAATTG,0.0568
16,GATTGGTA,0.305
17,AAGATACA,0.262
18,ATTTCGAC,-0.0412
19,ACTGGTAA,0.184
20,AATAATAC,0.296
21,GATCTTGA,0.0634
22,TACTATAA,0.266
23,AACGTAAT,0.353
24,ACTTAGTG,-0.0604
25,TGATAACA,0.258

row,Sequence,PBM E-score
1,CCACATAC,0.249
2,CAACGGTA,-0.108
3,AAAGAAAT,0.26
4,CATATAAG,0.113
5,ACCAATAT,0.254
6,CAAACTGC,0.0735
7,TCGGATAA,0.143
8,AAAGTACC,0.176
9,GTATAAAC,0.206
10,GAAAACTA,0.16
11,CCTGAACG,-0.154
12,ACAAAATA,0.175
13,AATCAACC,-0.0555
14,ACTATATC,0.227
15,AATAAGAG,0.195
16,GGAGTAAC,-0.103
17,TCAACTGA,0.0958
18,CTCCTCCC,-0.358
19,TCTTCAAA,0.0414
20,ATTATGCA,0.0948
21,GATTCAAA,0.0843
22,ACATAATG,0.211
23,ACGTATTA,0.282
24,GACTCTTA,0.141
25,AATTATCC,0.133

row,Sequence,PBM E-score
1,AGTGCGGC,-0.165
2,AAATTATG,0.208
3,CACATAAG,0.053
4,CATAGGCA,-0.0267
5,GTTCATTA,0.259
6,ACGTAAGA,0.23
7,ACAACCAT,0.334
8,AAAGGGCG,-0.0936
9,CGATCGTA,0.126
10,TATTATAA,0.281
11,CCAAAATA,0.211
12,CTTTAATA,0.285
13,AGAGATAA,0.169
14,AATAACAT,0.164
15,CAGAACAA,0.248
16,AATAGCGT,0.195
17,GCACTATA,0.0864
18,AGAGAAAA,0.0508
19,TCCGGTCA,0.00023
20,GCGCGTAA,0.23
21,AAAATGAC,0.13
22,ACAAATAG,0.202
